Test [1] in a line: qHTS assay to identify small molecule antagonists of the glucocorticoid receptor (GR) signaling pathway - cell viability counter screen (AID 720693). Note: nearly all actives have a fitted effect of over 55% in size. Background: Quantitative high-throughput screening tests each substance at several concentrations.
Test [2] can be described thus: qHTS assay to identify small molecule antagonists of the androgen receptor (AR) signaling pathway - cell viability counter screen (AID 743033; note: nearly all actives have a fitted effect of over 45% in size).
Test [3] in a line: qHTS assay to identify small molecule antagonists of the androgen receptor (AR) signaling pathway using the MDA cell line - cell viability counter screen (AID 743041; note: nearly all actives have a fitted effect of over 45% in size). In short, it runs like this: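 Using the breast carcinoma line MDA-kb2 AR-luc, test chemicals were co-incubated with R1881 for 16 h; CellTiter-Fluor reagent, added at 15.5 h, provided a fluorescence measure of live cells.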

Test [4] has as its system thyroid hormone receptor (rat, GH3 cells). The experiment in a line: qHTS assay to identify small molecule agonists of the thyroid receptor (TR) signaling pathway (AID 743066; calls by dose curve).
In test [5] the target is Estrogen receptor (Homo sapiens) (UniProt P03372). The experiment in a line: qHTS assay to identify small molecule antagonists of the estrogen receptor alpha (ER-alpha) signaling pathway (AID 743069; active = well fitted curve in the direction sought with a large enough effect in the signal ratio in the repeat runs, not every such curve was filed as active; the % refers to the signal ratio). In short, it runs like this:
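Fluorescence intensity from a beta-lactamase FRET substrate served as the read-out. Cells: HEK293 with stably integrated ER-alpha-UAS-bla reporter. Agonist 17beta-estradiol was co-added with compounds; incubation 18 hr at 37C, substrate 2 hr at room temperature.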

Test [6] can be described thus: qHTS assay to identify small molecule antagonists of the estrogen receptor alpha (ER-alpha) signaling pathway - cell viability counter screen (AID 743074; calls by dose curve; note: nearly all actives have a fitted effect of over 45% in size; note: potency is the fitted concentration of half-maximal effect).
For test [7], the target named is Estrogen receptor (Homo sapiens) (UniProt P03372). The test is described as follows: qHTS assay to identify small molecule agonists of the estrogen receptor alpha (ER-alpha) signaling pathway (AID 743075; calls by dose curve).
Sequence of Estrogen receptor (Homo sapiens) (P03372 whole entry, looked up): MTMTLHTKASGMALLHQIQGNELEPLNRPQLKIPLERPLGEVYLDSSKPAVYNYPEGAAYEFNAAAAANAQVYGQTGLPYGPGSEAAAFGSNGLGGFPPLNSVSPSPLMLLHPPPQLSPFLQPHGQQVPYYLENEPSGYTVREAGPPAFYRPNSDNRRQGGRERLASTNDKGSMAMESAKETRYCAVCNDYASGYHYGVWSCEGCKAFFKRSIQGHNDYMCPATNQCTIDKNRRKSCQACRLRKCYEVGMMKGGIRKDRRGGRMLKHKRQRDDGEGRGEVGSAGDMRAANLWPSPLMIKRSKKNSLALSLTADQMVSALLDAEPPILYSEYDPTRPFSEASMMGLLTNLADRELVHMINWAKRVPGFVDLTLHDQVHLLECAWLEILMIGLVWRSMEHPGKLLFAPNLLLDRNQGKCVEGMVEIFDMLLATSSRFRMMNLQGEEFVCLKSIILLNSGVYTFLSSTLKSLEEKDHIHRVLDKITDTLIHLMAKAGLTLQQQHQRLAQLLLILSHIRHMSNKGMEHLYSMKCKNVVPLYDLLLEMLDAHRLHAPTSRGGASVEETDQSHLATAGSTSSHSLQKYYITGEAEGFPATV
Test [8] shares this target. The test is described as follows: qHTS assay to identify small molecule agonists of the estrogen receptor alpha (ER-alpha) signaling pathway using the BG1 cell line (AID 743079). Note: nearly all actives have a fitted effect of over 20% in size. Note: potency is the fitted concentration of half-maximal effect.
Test [9] is described as follows: qHTS assay to identify small molecule antagonists of the estrogen receptor alpha (ER-alpha) signaling pathway using the BG1 cell line - cell viability counter screen (AID 743081).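 Note: compound given together with 17beta-estradiol as the ER stimulus; nearly all actives have a fitted effect of over 45% in size.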 Note: potency is the fitted concentration of half-maximal effect.
The target in another test is Aromatase (Homo sapiens) (UniProt P11511). The test is described as follows: qHTS assay to identify aromatase inhibitors (AID 743083). Note: series mostly up to about 70 µM; nearly all actives have a fitted effect of over 55% in size.
Sequence of Aromatase (Homo sapiens) (P11511 whole entry, looked up): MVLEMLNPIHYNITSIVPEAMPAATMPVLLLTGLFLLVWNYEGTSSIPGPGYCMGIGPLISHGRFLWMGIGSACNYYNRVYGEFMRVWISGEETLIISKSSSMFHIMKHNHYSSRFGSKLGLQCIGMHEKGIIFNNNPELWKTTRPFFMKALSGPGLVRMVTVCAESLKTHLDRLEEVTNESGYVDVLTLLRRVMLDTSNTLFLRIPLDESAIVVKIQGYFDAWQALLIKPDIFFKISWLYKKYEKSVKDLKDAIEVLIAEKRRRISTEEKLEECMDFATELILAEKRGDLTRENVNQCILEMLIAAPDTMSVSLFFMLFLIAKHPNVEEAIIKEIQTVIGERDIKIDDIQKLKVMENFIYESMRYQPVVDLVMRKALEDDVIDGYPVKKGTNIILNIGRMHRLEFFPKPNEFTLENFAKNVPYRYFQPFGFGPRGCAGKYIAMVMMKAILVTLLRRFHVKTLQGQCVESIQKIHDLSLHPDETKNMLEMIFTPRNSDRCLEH
Test [10] in a line: qHTS assay to identify small molecule antagonists of the thyroid receptor (TR) signaling pathway - cell viability counter screen (AID 743064). Note: nearly all actives have a fitted effect of over 50% in size. Note: potency is the fitted concentration of half-maximal effect. The essentials:
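GH3.TRE-Luc rat pituitary cells dosed after 4 hr plating, co-stimulated with T3 at 1 nM final, incubated 23.5 h at 37 C. Viability measured in the same wells by CellTiter-Fluor fluorescence after 30 min further at 37 C.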

Test [11] can be described thus: qHTS assay for identifying genotoxic compounds that show differential cytotoxicity against isogenic chicken DT40 cell lines with known DNA damage response pathways - wild type cell line (AID 743012). Note: nearly all actives have a fitted effect of over 60% in size. Note: potency is the fitted concentration of half-maximal effect. The essentials: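 Luminescent ATP viability signal (CellTiter-Glo, 30 min RT) recorded after wild type DT40 cells were incubated with compounds for 40 h at 37 C/5% CO2.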

Test [12] is described as follows: qHTS assay for identifying genotoxic compounds that show differential cytotoxicity against isogenic chicken DT40 cell lines with known DNA damage response pathways - Rev3 mutant cell line (AID 743014). Note: nearly all actives have a fitted effect of over 55% in size. Note: potency is the fitted concentration of half-maximal effect.
The nature of test [13]: qHTS assay for identifying genotoxic compounds that show differential cytotoxicity against isogenic chicken DT40 cell lines with known DNA damage response pathways - Rad54/Ku70 mutant cell line (AID 743015). Note: nearly all actives have a fitted effect of over 60% in size. Note: potency is the fitted concentration of half-maximal effect.
Test [14] can be described thus: qHTS assay to identify small molecule antagonists of the thyroid receptor (TR) signaling pathway (AID 743065). Note: nearly all actives have a fitted effect of over 55% in size. Note: potency is the fitted concentration of half-maximal effect. The essentials: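 Antagonism measured as loss of luciferase signal in GH3 cells stably carrying a TRE-luciferase reporter, co-treated with compound and T3 (1 nM final) for 23.5 h at 37 C. Viability was read in the same well by CellTiter-Fluor.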
Test [15] can be described thus: qHTS assay to identify small molecule antagonists of the estrogen receptor alpha (ER-alpha) signaling pathway using the BG1 cell line (AID 743080; calls by dose curve;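 note: BG1 cells stimulated with 17beta-estradiol alongside compound; series mostly up to about 70 µM; nearly all actives have a fitted effect of over 25% in size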). The essentials:
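Seeding, 24 h rest, compound transfer from DMSO, 17beta-estradiol addition, 21.5 h incubation, CellTiter-Fluor (30 min, 37 C), then ONE-Glo (30 min, room temperature): this sequence was run on BG1-Luc-4E2 reporter cells.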

Test [16] addresses Androgen receptor (Homo sapiens) (UniProt P10275). The experiment in a line: qHTS assay to identify small molecule antagonists of the androgen receptor (AR) signaling pathway (AID 743035; active = well fitted inhibition curve with a large enough effect in the signal ratio in the repeat runs, not every such curve was filed as active; the % refers to the signal ratio). In short, it runs like this: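 Quantitative HTS of the Tox21 10K library used HEK293 AR-UAS-bla cells stimulated with R1881 alongside compound for 16 h at 37C, followed by beta-lactamase FRET detection (LiveBLAzer B/G, 2 h, RT).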

For test [17] the target is unchanged. The test is described as follows: qHTS assay to identify small molecule agonists of the androgen receptor (AR) signaling pathway (AID 743036; active = well fitted activation curve with a large enough effect in the signal ratio in the repeat runs, with a control signal flat, not every such curve was filed as active; the % refers to the signal ratio). In short, it runs like this: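 AR-UAS-bla HEK293 cells, plated 4 h before dosing, were treated with compound for 16 h at 37C. beta-Lactamase reporter read after 2 h with LiveBLAzer B/G FRET substrate at room temperature.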

The target is the same in test [18]. The test is described as follows: qHTS assay to identify small molecule agonists of the androgen receptor (AR) signaling pathway using the MDA cell line (AID 743040; note: nearly all actives have a fitted effect of over 20% in size). In short, it runs like this: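 Stable MMTV-luciferase reporter in MDA-kb2 cells; note the promoter carries GR as well as AR response elements. 16 h compound treatment, 37C, 0% CO2; ONE-Glo luminescence endpoint.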

The target is the same in test [19]. The experiment in a line: qHTS assay to identify small molecule antagonists of the androgen receptor (AR) signaling pathway using the MDA cell line (AID 743042; note: nearly all actives have a fitted effect of over 55% in size). In short, it runs like this: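 Antagonist mode: compounds plus R1881 agonist added to MDA-kb2 AR-luc cells, incubated 16 h at 37C. Luciferase reporter luminescence quantified, with multiplexed CellTiter-Fluor readout for cell viability.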

Structures are written as SMILES. Records with an inconclusive call do not appear. The source made the active and inactive calls. Unless noted, calls come from the whole dose curve; as a rule, active = well fitted curve in the direction sought with a large enough effect in the repeat runs; inconclusive = weak or mixed curves; inactive = no such curve, though single readings can be large; an effect the other way counts as inactive or inconclusive.

Sequence of Androgen receptor (Homo sapiens) (P10275 whole entry, looked up): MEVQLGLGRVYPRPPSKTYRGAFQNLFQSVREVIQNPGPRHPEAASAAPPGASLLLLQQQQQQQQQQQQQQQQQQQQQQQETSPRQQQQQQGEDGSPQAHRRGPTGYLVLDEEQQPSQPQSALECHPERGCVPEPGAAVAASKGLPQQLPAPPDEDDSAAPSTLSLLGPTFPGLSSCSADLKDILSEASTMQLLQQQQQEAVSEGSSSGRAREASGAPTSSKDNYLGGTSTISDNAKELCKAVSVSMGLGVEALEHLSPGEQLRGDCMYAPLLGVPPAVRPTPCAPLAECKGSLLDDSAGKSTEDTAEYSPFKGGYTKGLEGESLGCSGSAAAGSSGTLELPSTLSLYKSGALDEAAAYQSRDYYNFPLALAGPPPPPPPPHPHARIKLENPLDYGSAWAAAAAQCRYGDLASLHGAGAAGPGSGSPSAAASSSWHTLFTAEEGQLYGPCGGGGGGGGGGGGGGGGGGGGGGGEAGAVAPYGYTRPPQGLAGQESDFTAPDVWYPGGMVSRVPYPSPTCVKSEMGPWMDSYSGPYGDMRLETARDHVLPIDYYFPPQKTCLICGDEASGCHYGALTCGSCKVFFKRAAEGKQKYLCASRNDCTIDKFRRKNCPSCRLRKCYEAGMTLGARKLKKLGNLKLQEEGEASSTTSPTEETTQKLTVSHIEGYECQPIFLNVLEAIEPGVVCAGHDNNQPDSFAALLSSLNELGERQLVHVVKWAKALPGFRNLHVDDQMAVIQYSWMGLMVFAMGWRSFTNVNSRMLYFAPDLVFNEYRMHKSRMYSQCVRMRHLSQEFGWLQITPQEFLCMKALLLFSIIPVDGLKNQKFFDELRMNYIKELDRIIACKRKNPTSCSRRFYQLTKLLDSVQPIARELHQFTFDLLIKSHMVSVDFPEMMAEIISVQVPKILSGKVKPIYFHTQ

`CC(C)(C)c1ccc(OC(=O)c2ccccc2O)cc1`: the result in [1], in test [2], in test [4] and in test [7] was inactive. For the same molecule, the Potency result (in [3]; in test [5]; in [6]; in test [9]; with Aromatase (Homo sapiens)) was “inactive” in each case. In addition, the Potency in test [8] was 27.3 µM (active).
Consider `OCc1c2ccccc2cc2ccccc12`, for which the molecule was classed as inactive in [1], in test [2] and in [7]. Besides, the Potency entry (in test [3]; in test [10]; in test [6]; in [9]; with Aromatase (Homo sapiens)) was “inactive” each time. Moreover, in [8], the Potency is 54.6 µM (active).
In the case of `CCOC(=O)COc1ccc2c(c1)CC(NCC(O)c1cccc(Cl)c1)CC2` (stereo not drawn), the Potency is 54.9 µM (active) in [11]; 54.9 µM (active) in test [12]; 54.9 µM (active) in test [13]; 27.5 µM (active) in test [10]; 48.9 µM (active) in test [14]. Moreover, the Potency result in [5], in test [8] and in test [9] was “inactive” throughout. Also, in test [7], the molecule was called inactive.
With `O=C1CCC(C2CCCCC2)CC1`, the Potency result (in test [11]; in test [12]; in test [3]; in [10]; in [9]; with Aromatase (Homo sapiens)) was “inactive” in each case. The result in test [2] and in test [4] was inactive.
As to `O=C1C=CC(=O)O1`, the Potency result in test [11], in [13], in test [3], in [10], in [14] and in test [5] was “inactive” in each case. The Potency result (in test [6]; in [8]; in [9]; with Aromatase (Homo sapiens)) was “inactive” in each case. Moreover, the result in [2], in test [4], in test [7] and in test [15] was inactive.
Regarding `Cc1nnc(SCC2=C(C(=O)O)N3C(=O)[C@@H](NC(=O)Cn4cnnn4)[C@H]3SC2)s1`, the Potency result in test [11], in test [13], in [3], in [10], in test [14] and in test [5] was “inactive” each time. For the same molecule, the Potency entry (in test [6]; in test [8]; in test [9]; with Aromatase (Homo sapiens)) was “inactive” each time. In addition, the molecule was called inactive in test [2], in test [4], in test [7] and in test [15].
With `CC(CNC1CCCCC1)OC(=O)c1ccccc1` (stereo not drawn), the Potency entry in test [12], in test [13], in test [3], in [10], in test [14] and in test [5] was “inactive” throughout. Further, the Potency result (in test [6]; in test [8]; in test [9]; with Aromatase (Homo sapiens)) was “inactive” each time. Further, the molecule was called inactive in [2], in [4], in test [7] and in test [15].
As to `CCN(CC)CCOc1ccc(Cc2ccccc2)cc1`, the Potency was 0.473 µM (active) in test [11]; 0.188 µM (active) in [12]; 11.9 µM (active) in test [10]; 10.6 µM (active) in test [14]; 26.8 µM (active) in [6]; 29.8 µM (active) in test [9]. The call in test [2] was inactive. Further, the Potency result in the test with Aromatase (Homo sapiens) was “inactive”.
For the molecule `NCCCN1CCN(CCCN)CC1`, the Potency result in test [12], in test [16], in test [18], in test [3], in [14] and in test [5] was “inactive” each time. In addition, the Potency result (in test [6]; in test [8]; in [9]; with Aromatase (Homo sapiens)) was “inactive” in each case. Moreover, the molecule was classed as inactive in test [2], in test [17], in test [19], in [4], in [7] and in [15].
For the molecule `O=C1CCN(c2ccccc2)N1`, the molecule was called inactive in [2], in test [17], in test [19], in test [4], in test [7] and in test [15]. The Potency result in test [16], in test [18], in [3], in test [10], in test [6] and in test [8] was “inactive” throughout. For the same molecule, the Potency result (in test [9]; with Aromatase (Homo sapiens)) was “inactive” each time.
As to `CC(=O)OC(C)OC(C)=O`, the Potency result in [11], in [16], in test [18], in test [3], in [14] and in test [6] was “inactive” each time. In addition, the Potency entry (in test [9]; with Aromatase (Homo sapiens)) was “inactive” throughout. The result in test [2], in test [17], in test [19] and in test [4] was inactive.

(Values after PubChem BioAssay (Tox21).)
